“And” between values parts separate entries of the source, which are not always exact repeats. Equal values may be shown once. Where a name gives a salt, the structure may show the parent alone. ± gives the standard deviation of the averaged measurements.
tested on: mESC LDLR-Dup GFP reporter (SpCas9 MH-deletion repair); assay: fraction of GFP+ cells relative to DMSO control (fold change); higher = more MH-deletion repair to in-frame LDLR (or more editing); conditions: 2 µM; 7 days post-transfection

Row | SMILES | fraction of GFP+ cells
1 | COc1cc2c(c(OC)c1OC)-c1c(cc3c(c1OC)OCO3)CC(C)C(C)C2 (stereo not given) [Schisandrin B (Sch B)] | 1.02 ± 0.2
2 | CC(=O)c1c(C)c2cnc(Nc3ccc(N4CCNCC4)cn3)nc2n(C2CCCC2)c1=O | 1.36 and 0.964
3 | Cc1cnc(-c2ccccc2C(C)C)nc1NCc1ccc(-n2ccnn2)cc1 | 0.373 ± 0.22
4 | Cc1cn([C@H]2O[C@@H](CO)[C@H](O)[C@H]2F)c(=O)[nH]c1=O [Clevudine] | 0.898 ± 0.28
5 | CN(C)Cc1ccc(-c2nc3cccc4c3n2CCNC4=O)cc1 | 0.517 ± 0.015
6 | O=C(O)c1cn(C2CC2)c2cc(N3CCNCC3)c(F)cc2c1=O [Ciprofloxacin] | 1.01 ± 0.28
7 | COCCCc1sc(-c2ccccc2)nc1C(=O)Nc1ccccc1-c1nc2cc(CN3CCCC3)cnc2s1 | 1.15 ± 0.33
8 | NC1CCN(c2c(F)cc3c(=O)c(C(=O)O)cn(C4CC4)c3c2Cl)C1 (stereo not given) [Clinafloxacin] | 0.685 ± 0.25
9 | CN1CCCC(n2nc(Cc3ccc(Cl)cc3)c3ccccc3c2=O)CC1 (stereo not given) [Azelastine HCl] | 0.868 ± 0.11
10 | O=C(Nc1ccc(O)c(C(=O)O)c1)c1cccc(NC(=O)c2ccco2)c1 | 1.66 ± 0.41
11 | C/C(=C\C(=O)Nc1ccccc1C(=O)O)c1ccc2ccccc2c1 | 0.984 ± 0.45
12 | C[C@H]1COc2c(N3CCN(C)CC3)c(F)cc3c(=O)c(C(=O)O)cn1c23 [Levofloxacin hydrate] | 0.935 ± 0.12
13 | CN1CCc2c(c3ccccc3n2Cc2ccc(C(=O)NO)cc2)C1 [Tubastatin A] | 0.802 ± 0.093
14 | N=C1NC(=O)/C(=C/c2ccc(O)cc2)S1 [Mirin] | 0.862 ± 0.2
15 | Nc1nc2[nH]cc(CCc3ccc(C(=O)N[C@@H](CCC(=O)O)C(=O)O)cc3)c2c(=O)[nH]1 [Pemetrexed Disodium Hydrate] | 1.69 ± 0.34
16 | CN1CCN(c2ccc(Nc3ncc4cc(C#N)c(=O)n(C5CCCC5)c4n3)cc2)CC1 | 0.705 ± 0.077
17 | O=c1c(O)c(-c2ccc(O)c(O)c2)oc2cc(O)cc(O)c12 [Quercetin] | 1.4 ± 0.93
18 | CC(ONC(=O)c1cc(C(F)(F)F)cc(C(F)(F)F)c1)C(=O)Nc1ccc(Cl)cc1 (stereo not given) | 0.994 ± 0.12
19 | Nc1nc2n[nH]nc2c(=O)[nH]1 [Azaguanine-8] | 1.43 ± 0.23
20 | O=[N+]([O-])c1ccc(Nc2ccccc2-c2ccccc2)c2nonc12 | 0.854 ± 0.23

Row | SMILES | fraction of GFP+ cells
21 | CN1CCN(Cc2ccc(NC(=O)Nc3ccc(Oc4ccnc(N)n4)cc3)cc2C(F)(F)F)CC1 | 0.335 ± 0.13
22 | O=c1cc(-c2cccc3c2Sc2ccccc2S3)oc(N2CCOCC2)c1 | 0.661 ± 0.19
23 | Cn1c(=O)cc(C(=O)Nc2ccc3c(c2)OCCO3)c2ccccc21 | 0.931 ± 0.27
24 | O=C(Nc1ccccc1-c1cn2c(CN3CC[C@@H](O)C3)csc2n1)c1ccc2ccccc2c1 | 1.45 ± 0.4
25 | O=NN(CCCl)C(=O)NCCCl [Carmustine] | 1 ± 0.078
26 | COc1cc(Cc2cnc(N)nc2N)cc(OC)c1OC [Trimethoprim] | 0.773 ± 0.079
27 | COc1cc(OCc2cccc(-c3ccccc3)c2C)cc(OC)c1CN1CCCC[C@H]1C(=O)O [pd-1/pd-l1 inhibitor 1] | 0.898 ± 0.35
28 | COc1c(N2CCNC(C)C2)c(F)cc2c(=O)c(C(=O)O)cn(C3CC3)c12 (stereo not given) [Gatifloxacin] | 0.995 ± 0.12
29 | C#Cc1cccc(Nc2ncnc3cc(OC)c(OCCCCCCC(=O)NO)cc23)c1 | 0.66 ± 0.054
30 | N#Cc1c(Oc2ccc(F)c(NC(=O)Cc3cccc(C(F)(F)F)c3)c2)ccc2nc(NC(=O)C3CC3)sc12 | 0.727 ± 0.25
31 | O=c1[nH]c(C2CCCN2)nc2c1oc1ccc(Cl)cc12 (stereo not given) | 1.11 ± 0.15
32 | C[C@@H]1COCCN1c1cc(C2([S@](C)(=N)=O)CC2)nc(-c2cc[nH]c3nccc2-3)n1 | 0.429 ± 0.24
33 | Nc1ccc(O)c(C(=O)O)c1 [Mesalamine] | 0.933 ± 0.049
34 | O=c1oc2c(O)c(O)cc3c(=O)oc4c(O)c(O)cc1c4c23 [Ellagic acid] | 0.913 ± 0.11
35 | Nc1ncnc2c1ncn2[C@@H]1O[C@H](CO)[C@@H](O)[C@@H]1O [Vidarabine] | 1.26 ± 0.36
36 | CCCC(CCC)C(=O)O [valproic acid] | 0.696 ± 0.13
37 | Nc1nc(OCC2CCCCC2)c2[nH]cnc2n1 | 0.88 ± 0.14
38 | O=C(NCC1(c2nc(-c3ccccc3)cs2)CCOCC1)c1cccc(-c2noc(C(F)(F)F)n2)c1 | 0.752 ± 0.12
39 | COc1cc(N2CCN(C)CC2)ccc1Nc1nccc(-c2cn(C)c3cnccc23)n1 | 0.577 ± 0.5
40 | O=C(NCc1cccc(O)c1)Nc1nc(-c2ccncc2)cs1 | 1.11 ± 0.49
